Results reported in the supplement of paper PMC6897291.

What was measured:
U-2932 [1] = experiment: growth inhibition by drug alone (1 - RLU/untreated control) (fraction); higher = stronger inhibition; conditions: 177Lu-lilotomab satetraxetan 0 ug/ml
How it was run: (§1)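 A radiolabelled anti-CD37 antibody conjugate (~600 MBq/mg) was applied for 18 h at 0.5 µg/ml to RIVA and 1 µg/ml to U-2932 cells, with untreated cells run alongside. All cells were washed and seeded at 3,000 cells/well onto library-printed plates at 10/100 nM (RIVA) or 10/1,000 nM (U-2932). Growth inhibition was based on RealTime-Glo luminescence compared with untreated no-drug wells. Daily reads began on day 3 after 1 h at 37°C, with each value being 1 − RLU/mean of the 48 such wells on that plate.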

RIVA [2] = experiment: as above; conditions: 177Lu-lilotomab satetraxetan 0 ug/ml
How it was run: as §1

U-2932 [3] = experiment: growth inhibition by drug plus 177Lu-lilotomab satetraxetan (1 - RLU/untreated control) (fraction); higher = stronger inhibition; conditions: 177Lu-lilotomab satetraxetan 1 ug/ml
How it was run: as §1

RIVA [4] = experiment: as above; conditions: 177Lu-lilotomab satetraxetan 0.5 ug/ml
How it was run: as §1

Structure (SMILES)	growth inhibition by drug alone (U-2932 [1]; 10 nM, time (day): 3)	growth inhibition by drug alone (U-2932 [1]; 10 nM, time (day): 4)	growth inhibition by drug alone (U-2932 [1]; 10 nM, time (day): 5)	growth inhibition by drug alone (U-2932 [1]; 10 nM, time (day): 6)	growth inhibition by drug alone (U-2932 [1]; 1000 nM, time (day): 3)	growth inhibition by drug alone (U-2932 [1]; 1000 nM, time (day): 4)	growth inhibition by drug alone (U-2932 [1]; 1000 nM, time (day): 5)	growth inhibition by drug alone (U-2932 [1]; 1000 nM, time (day): 6)	growth inhibition by drug alone (RIVA [2]; 10 nM, time (day): 3)	growth inhibition by drug alone (RIVA [2]; 10 nM, time (day): 4)	growth inhibition by drug alone (RIVA [2]; 10 nM, time (day): 5)	growth inhibition by drug alone (RIVA [2]; 10 nM, time (day): 6)	growth inhibition by drug alone (RIVA [2]; 100 nM, time (day): 3)	growth inhibition by drug alone (RIVA [2]; 100 nM, time (day): 4)	growth inhibition by drug alone (RIVA [2]; 100 nM, time (day): 5)	growth inhibition by drug alone (RIVA [2]; 100 nM, time (day): 6)	growth inhibition by drug plus 177Lu-lilotomab satetraxetan (U-2932 [3]; 10 nM, time (day): 3)	growth inhibition by drug plus 177Lu-lilotomab satetraxetan (U-2932 [3]; 10 nM, time (day): 4)	growth inhibition by drug plus 177Lu-lilotomab satetraxetan (U-2932 [3]; 10 nM, time (day): 5)	growth inhibition by drug plus 177Lu-lilotomab satetraxetan (U-2932 [3]; 10 nM, time (day): 6)	growth inhibition by drug plus 177Lu-lilotomab satetraxetan (U-2932 [3]; 1000 nM, time (day): 3)	growth inhibition by drug plus 177Lu-lilotomab satetraxetan (U-2932 [3]; 1000 nM, time (day): 4)	growth inhibition by drug plus 177Lu-lilotomab satetraxetan (U-2932 [3]; 1000 nM, time (day): 5)	growth inhibition by drug plus 177Lu-lilotomab satetraxetan (U-2932 [3]; 1000 nM, time (day): 6)	growth inhibition by drug plus 177Lu-lilotomab satetraxetan (RIVA [4]; 10 nM, time (day): 3)	growth inhibition by drug plus 177Lu-lilotomab satetraxetan (RIVA [4]; 10 nM, time (day): 4)	growth inhibition by drug plus 177Lu-lilotomab satetraxetan (RIVA [4]; 10 nM, time (day): 5)	growth inhibition by drug plus 177Lu-lilotomab satetraxetan (RIVA [4]; 10 nM, time (day): 6)	growth inhibition by drug plus 177Lu-lilotomab satetraxetan (RIVA [4]; 100 nM, time (day): 3)	growth inhibition by drug plus 177Lu-lilotomab satetraxetan (RIVA [4]; 100 nM, time (day): 4)	growth inhibition by drug plus 177Lu-lilotomab satetraxetan (RIVA [4]; 100 nM, time (day): 5)	growth inhibition by drug plus 177Lu-lilotomab satetraxetan (RIVA [4]; 100 nM, time (day): 6)
COc1ccc(-c2ccc3c(N4CCOC[C@@H]4C)nc(N4CCOC[C@@H]4C)nc3n2)cc1CO	0.165	0.142	0.0822	0.157	0.896	0.892	0.897	0.909	0.0033	-0.0925	-0.125	-0.292	0.617	0.609	0.575	0.472	0.124	0.14	0.163	0.253	0.899	0.893	0.902	0.923	0.495	0.529	0.545	0.545	0.749	0.763	0.762	0.744
COc1c(C)cnc(Cn2cnc3c(Cl)nc(N)nc32)c1C	0.137	0.0945	0.017	-0.0336	0.935	0.979	0.986	0.987	-0.00355	0.0266	-0.0608	-0.277	0.0172	0.0454	0.0061	-0.105	-0.00351	0.0579	0.0581	0.132	0.949	0.985	0.988	0.989	0.511	0.587	0.6	0.607	0.471	0.569	0.584	0.597
CC(=O)c1c(C)c2cnc(Nc3ccc(N4CCNCC4)cn3)nc2n(C2CCCC2)c1=O	0.0532	0.0389	-0.0177	-0.186	-0.0353	-0.0097	-0.082	-0.259	-0.0338	-0.0722	-0.148	-0.339	-0.149	-0.13	-0.138	-0.285	-0.0112	0.0266	0.0227	0.0699	-0.111	-0.00616	-0.0131	-0.0632	0.392	0.527	0.548	0.545	0.281	0.427	0.426	0.392
CC(C)(C)c1cc(NC(=O)Nc2ccc(-c3cn4c(n3)sc3cc(OCCN5CCOCC5)ccc34)cc2)no1 [Quizartinib (AC220)]	0.0329	-0.0112	-0.0203	0.0321	-0.0933	-0.0955	-0.0983	0.0473	-0.0494	-0.0577	-0.051	-0.0533	-0.339	-0.307	-0.369	-0.46	0.0106	0.0631	0.109	0.208	-0.105	-0.0657	-0.0306	0.182	0.463	0.533	0.557	0.567	0.27	0.368	0.377	0.391
